# PubChem BioAssay
# Several values for one entry are separate records, joined by “and”; a condition that tells them apart may be missing. Identical values can stand only once. Activity calls are given as the source filed them. Rule as the data show it, unless noted: active = inhibition above about 80%; inactive = the rest.
# Legend:
# [1] = hESC survival regulators, cell-based (AID 493140; call rule not given here;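 also: cells exposed to compounds for four days before counting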); settings: human embryonic stem cell survival screen; stronger effect = higher value
# [2] = sensitizers of A549 cells to miR-34 induction, primary screen, imaging, A549 dox-inducible miR-34, nuclei and caspase counts (AID 1347080;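 active = compounds whose cell count with miR-34 switched on is under 0.7 times the count with it off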); settings: A549 miR-34 inducible, Hoechst nuclei count, 48 h
# [3] = survival rescue of mitochondrial mutant cells in low glucose, primary screen, MELAS cybrids, Rieske KO mouse fibroblasts, CellTiter-Glo (AID 1508586;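 active = mean z-score across replicates of 1.96 or higher in either the MELAS or the Rieske mutant cell line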;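 also: z relative to plate mean and SD of compound and empty wells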)
# [4] = LFS_MB_P medulloblastoma growth inhibition, cell-based, chromothripsis tumors, cisplatin or BGB combos (AID 1671449); settings: LFS_MB_P medulloblastoma cells;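 also: cells exposed for 96 hours; 0% = vehicle DMSO and 100% = killing by high DMSO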
# [5] = HDN33 neuroblastoma growth inhibition, cell-based, chromothripsis tumors, cisplatin or BGB combos (AID 1671450); settings: HDN33 neuroblastoma cells, stronger effect = higher value;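 also: cells exposed to compound for four days; 0% = vehicle DMSO and 100% = cell killing by high DMSO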
# [6] = ICB984 medulloblastoma cell growth inhibition, synergistic combos for chromothripsis tumors, cisplatin or BGB combos (AID 1671451; call rule not given here;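 also: cells exposed for 96 hours before readout; 0% = vehicle DMSO and 100% = killing by high DMSO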); settings: ICB984 medulloblastoma cells, drug combinations, stronger effect = higher value
# [7] = LFS_MB_1R medulloblastoma cell growth inhibition, synergistic combos for chromothripsis tumors, cisplatin or BGB combos (AID 1671452); settings: LFS_MB_1R medulloblastoma cells, stronger effect = higher value;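 also: cells exposed for 96 hours before readout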
# [8] = HTB85 osteosarcoma cell growth inhibition, synergistic combos for chromothripsis tumors, BGB or cisplatin IC20 combos (AID 1671453); settings: HTB85 osteosarcoma cells, drug combinations, stronger effect = higher value;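 also: cells exposed for 96 hours before readout; 0% = vehicle DMSO and 100% = high DMSO killing control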
# [9] = CRL2098 osteosarcoma cell growth inhibition, synergistic combos for chromothripsis tumors, BGB or cisplatin IC20 combos (AID 1671454); settings: CRL2098 osteosarcoma cells, drug combinations, stronger effect = higher value;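 also: cells exposed for 96 h before readout; 0% = vehicle DMSO and 100% = killing by high DMSO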
# [10] = HD-MB03 medulloblastoma cell growth inhibition, synergistic combos for chromothripsis tumors, BGB or cisplatin IC20 combos (AID 1671455; in the data active = inhibition above about 83%;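 also: 0% = vehicle DMSO and 100% = high DMSO as cytotoxic control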); settings: HD-MB03 medulloblastoma cells, stronger effect = higher value
# [11] = UWB1.289 ovarian carcinoma cell growth inhibition, synergistic combos for chromothripsis tumors, BGB or cisplatin combos (AID 1671456); settings: UWB1.289 ovarian carcinoma cells, stronger effect = higher value;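 also: cells exposed to compound for four days; 0% = vehicle DMSO and 100% = killing by high DMSO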
# [12] = LFS_MB_2R medulloblastoma cell growth inhibition, synergistic combos for chromothripsis tumors, cisplatin combos (AID 1671457); settings: LFS_MB_2R medulloblastoma cells, stronger effect = higher value;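 also: cells exposed to compound for four days before readout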
# [13] = MDA-MB-436 breast carcinoma cell growth inhibition, synergistic combos for chromothripsis tumors, BGB or cisplatin combos (AID 1671458; call rule not given here;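 also: cells exposed for 96 hours; 0% = vehicle DMSO and 100% = killing by high DMSO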); settings: MDA-MB-436 breast carcinoma growth inhibition, drug combinations, stronger effect = higher value
# [14] = UWB1.289_BRCA1 ovarian cancer growth, cell-based, BGB or cisplatin combinations (AID 1671459); settings: UWB1.289 BRCA1 ovarian carcinoma, drug combinations, stronger effect = higher value
# [15] = human astrocyte viability loss, single and combined drugs, cytotoxicity control for chromothriptic childhood tumor combination screen, cell-based, BGB or cisplatin IC20 combos (AID 1671460); settings: Human astrocytes, drug combinations, stronger effect = higher value;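 also: cells exposed to compounds for 96 hours before viability readout; 0% = vehicle and 100% = killing control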
# [16] = growth inhibition of BT084 medulloblastoma cells, cell-based, ICGC_MB145, cisplatin and BGB IC40 combos (AID 1671461); settings: drug combinations, stronger effect = higher value;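 also: cells exposed to drugs for 96 hours; 0% = vehicle DMSO and 100% = high DMSO full killing control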
# [17] = growth inhibition of RCMB18 medulloblastoma cells, cell-based, cisplatin and BGB IC40 combos (AID 1671462); settings: stronger effect = higher value;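 also: cells exposed to compound for four days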
# [18] = growth inhibition of CRL1545 osteosarcoma cells, cell-based, cisplatin and BGB IC20 combos (AID 1671464); settings: stronger effect = higher value;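 also: cells exposed to compound for 96 hours before readout; 0% = vehicle DMSO and 100% = high DMSO killing control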
# [19] = liver-stage malaria parasite growth inhibition, primary screen, cell-based, HepG2, luciferase luminescence, HepG2 viability (AID 624349; in the data active = parasite load remaining mostly below about 12%, no sharp cut-off; inactive = mostly above about 10%;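 also: 100% = mean of DMSO negative control wells on the same plate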); settings: P. berghei liver stage in HepG2, luciferase luminescence, concentration not given here; parasite load remaining: stronger effect = lower value; viability: measured here: HepG2 viability without parasites
# [20] = stronger effect = lower value, cell number ratio, induced over uninduced
# [21] = measured here: relative caspase fold change +Dox/-Dox
# [22] = measured here: total cells with miR-34 induction, stronger effect = lower value
# [23] = measured here: total cells without miR-34 induction
# [24] = MELAS cybrid survival, CellTiter-Glo 48 h, stronger effect = higher value
# [25] = Rieske KO mouse fibroblast survival, CellTiter-Glo 72 h
# [26] = measured here: combination with BGB IC40, at 0.05 µM
# [27] = measured here: with BGB IC20 combination, at 0.5 µM
# [28] = measured here: with cisplatin IC20 combination, at 0.5 µM
# [29] = measured here: combination with cisplatin, at 0.5 µM
# [30] = measured here: combination with cisplatin, at 5 µM
smiles,measurement,setting,value
Cc1cn(C2CC(N=[N+]=[N-])C(CO)O2)c(=O)[nH]c1=O (stereo not given),survival,[1],10.2 (inactive)
same,fold change,[2]; [20],0.983 (inactive)
same,fold change,[2]; [21],1.14
same,cell count,[2]; [22],8190
same,cell count,[2]; [23],8330
same,z-score,[3]; [24],-0.326 (inactive)
same,z-score,[3]; [25],-0.454
same,inhibition,"[4]; at 0.5 µM, stronger effect = higher value",-14.1% (inactive) and -29.8% (inactive)
same,inhibition,"[4]; measured here: combination with BGB IC20, at 0.005 µM",-13.1% and -7.61%
same,inhibition,"[4]; measured here: combination with BGB IC40, at 0.005 µM",-10.5% and -37.1%
same,inhibition,[4]; [26],-24.2% and -22.6%
same,inhibition,"[4]; measured here: combination with cisplatin, at 0.5 µM, stronger effect = higher value",-21.8% and -53%
same,inhibition,"[4]; measured here: combination with cisplatin, at 5 µM, stronger effect = higher value",-32.8% and -21.5%
same,inhibition,"[5]; BGB combo, at 5 µM",-43.8% and -18.1%
same,inhibition,[5]; at 0.5 µM,-49.6% (inactive) and 10.8% (inactive)
same,inhibition,"[5]; cisplatin combo, at 5 µM",-26% and 16.6%
same,inhibition,[5]; [27],-50.2% and 15%
same,inhibition,[5]; [28],-46.8% and 4.29%
same,inhibition,"[5]; single agent, at 5 µM",-44.8% and -1.12%
same,inhibition,"[6]; BGB IC20 combo, at 0.005 µM",-34.8% and -14.5%
same,inhibition,"[6]; BGB IC40 combo, at 0.005 µM",-37.8% and -34.3%
same,inhibition,"[6]; BGB IC40 combo, at 0.05 µM",-19.4% and -8.93%
same,inhibition,[6]; at 0.5 µM,-42.3% (inactive) and -13.3% (inactive)
same,inhibition,"[6]; cisplatin combo, at 0.05 µM",-22.8% and -13.2%
same,inhibition,"[6]; cisplatin combo, at 0.5 µM",-48.8% and -6.3%
same,inhibition,"[6]; cisplatin combo, at 5 µM",-19.3% and -19.8%
same,inhibition,"[6]; measured here: 5 uM single agent, at 5 µM",-29% and -10.5%
same,inhibition,[7]; at 0.5 µM,-35.4% (inactive) and -15.1% (inactive)
same,inhibition,[7]; [26],-33.7% and -15%
same,inhibition,[7]; [29],-50% and -12.6%
same,inhibition,[7]; [30],-73.7% and 10.3%
same,inhibition,[8]; at 0.5 µM,-30.9% (inactive) and 5.14% (inactive)
same,inhibition,"[8]; measured here: with BGB IC20, at 0.5 µM",-44.2% and -2.77%
same,inhibition,"[8]; measured here: with BGB IC20, at 5 µM",-49% and -21.3%
same,inhibition,"[8]; measured here: with cisplatin IC20, at 0.5 µM",-19.6% and 10.7%
same,inhibition,"[8]; measured here: with cisplatin IC20, at 5 µM",-35.3% and 18.4%
same,inhibition,"[8]; single agent, at 5 µM",-30.3% and -3.23%
same,inhibition,[9]; at 0.5 µM,-75.6% (inactive) and -23.9% (inactive)
same,inhibition,"[9]; measured here: combination with BGB at IC20, at 0.5 µM",-42.6% and -11.7%
same,inhibition,"[9]; measured here: combination with cisplatin at IC20, at 0.5 µM",-96.9% and -12%
same,inhibition,[10]; at 0.5 µM,-21.5% (inactive) and -4.43% (inactive)
same,inhibition,"[10]; measured here: combo with BGB at IC20, at 0.5 µM",-16.2% and -1.6%
same,inhibition,"[10]; measured here: combo with cisplatin at IC20, at 0.5 µM",-27.8% and -2.64%
same,inhibition,[11]; at 0.5 µM,-6.97% (inactive) and -2.38% (inactive)
same,inhibition,"[11]; measured here: inhibition with BGB combination, at 0.05 µM",-33.2% and -11.1%
same,inhibition,"[11]; measured here: inhibition with cisplatin combination, at 0.05 µM",-13% and -8.1%
same,inhibition,[12]; at 0.5 µM,3.25% (inactive) and -11.1% (inactive)
same,inhibition,[12]; [29],-9.8% and -20.4%
same,inhibition,[12]; [30],-113% and -20.1%
same,inhibition,[13]; at 0.5 µM,-19.9% (inactive) and -9.1% (inactive)
same,inhibition,"[13]; measured here: BGB combination, at 0.5 µM",-17.7% and -10.4%
same,inhibition,"[13]; measured here: BGB combination, at 5 µM",-13.1% and -23.1%
same,inhibition,"[13]; measured here: cisplatin combination, at 0.5 µM",-42.5% and -8.26%
same,inhibition,"[13]; measured here: cisplatin combination, at 5 µM",-32% and 1.63%
same,inhibition,"[14]; BGB combination, concentration series, at 5 µM",-27.1% and 1.57%
same,inhibition,[14]; at 0.5 µM,-15.8% (inactive) and 1.59% (inactive)
same,inhibition,"[14]; cisplatin combination, concentration series, at 5 µM",-5.2% and 7.24%
same,inhibition,[15]; at 0.5 µM,1.65% (inactive) and 1.35% (inactive)
same,inhibition,"[15]; measured here: combo with BGB IC20, at 0.5 µM",10% and -0.346%
same,inhibition,"[15]; measured here: combo with cisplatin IC20, at 0.5 µM",-32% and 7.19%
same,inhibition,[16]; at 0.5 µM,-31.2% (inactive) and -18.3% (inactive)
same,inhibition,"[16]; cisplatin combination, at 0.5 µM",-20.4% and -7.03%
same,inhibition,"[16]; cisplatin combination, at 5 µM",-13.7% and 8.51%
same,inhibition,"[16]; measured here: BGB IC40 combination 0.05 uM, at 0.05 µM",-13.5% and -22.4%
same,inhibition,"[16]; single agent, at 5 µM",-33.2% and -6.84%
same,inhibition,[17]; at 0.5 µM,-27.2% (inactive) and -6.41% (inactive)
same,inhibition,"[17]; cisplatin combo, at 5 µM",-15.6% and -7.21%
same,inhibition,"[17]; measured here: BGB IC40 combination, at 0.05 µM",-27% and -25%
same,inhibition,[17]; [29],-39.9% and -10.1%
same,inhibition,"[17]; single agent, at 5 µM",-41.5% and -29.4%
same,inhibition,[18]; at 0.5 µM,-61.3% (inactive) and 13.1% (inactive)
same,inhibition,[18]; [27],-40.5% and 10%
same,inhibition,[18]; [28],-75.6% and 14.6%
same,inhibition,"[18]; single agent, at 0.05 µM",-59.4% and 9.83%
same,inhibition,"[18]; single agent, at 5 µM",-40.3% and 11.6%
CNCCC=C1c2ccccc2C=Cc2ccccc21,survival,[1],0.833 (inactive)
same,parasite load remaining,[19],45.3% (inactive) and 67.3% (inactive)
same,viability,[19],45.5% and 71.9%
same,fold change,[2]; [20],0.862 (inactive)
same,fold change,[2]; [21],1.27
same,cell count,[2]; [22],6810
same,cell count,[2]; [23],7910
same,z-score,[3]; [24],0.194 (inactive)
same,z-score,[3]; [25],0.365
O=C1OC(C(O)CO)C(O)=C1O (stereo not given),fold change,[2]; [20],1.03 (inactive)
same,fold change,[2]; [21],1.05
same,cell count,[2]; [22],8100
same,cell count,[2]; [23],7850
same,z-score,[3]; [24],0.0982 (inactive)
same,z-score,[3]; [25],-0.298
